Tgondii IFNg = T. gondii growth inhibition with IFN-gamma, primary screen, cell-based; Toxoplasma gondii growth in IFN-gamma-treated host cells; active compounds read low; activity change, negative = inhibition, % (concentration not given with the values); 3.8% of 69,000 active; in the data active = activity change below about -70%, passing the limit was not always enough;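 note: host cells are HeLa cells infected with Toxoplasma gondii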
A number is an active result; 0 = inactive; ! = a repeat was not active. This excerpt belongs to a sample that is enriched for hits.

SMILES	Tgondii IFNg
CCCCn1c(CSc2ccccn2)cn(-c2nnc(C(C)(C)C)s2)c1=O	0
CC(C)(C)c1ccc(-c2nc(-c3ccc(Cl)cc3)no2)cc1	0
O=C(CCn1ncc2c1CCCC2)N1CCN(c2nnc(C(F)(F)F)s2)CC1	0
CCN1c2cc(C)ccc2-n2cccc2C12CCN(S(=O)(=O)c1ccc(OC)c(OC)c1)CC2	0
CN(Cc1cc2n(n1)CCCNC2)Cc1noc(-c2ccccc2)n1	0
COc1cccc(-n2cnc3ccccc32)n1	-90
COc1ccc(C2(C(=O)N3CCCC(O)(CO)C3)CC2)cc1 (stereo unspecified)	0
O=C(Nc1ccc(Cl)cc1)N1C[C@@H]2[C@H](c3ccccc31)[C@@H](CO)N2CC1CCCCC1	0
COc1cccc2c1C(=O)c1c(O)c3c(c(O)c1C2=O)C[C@@](O)(C(C)=O)C[C@@H]3OC1CC(N)C(O)C(C)O1 (stereo partly specified)	-75
O=C(NCCc1csc(-c2ccc(Cl)cc2)n1)c1ccc(F)cc1	0
COc1ccc(Cl)cc1S(=O)(=O)N1CCc2nc(-c3ccccc3)sc2C1	-118.1
Cc1nc(N)sc1-c1ccnc(Nc2ccc(N3CCOCC3)cc2)n1	-79.4
Cc1cc(C)c(S(=O)(=O)N2CCC3(CC2)Nc2cc(F)ccc2-n2cccc23)c(C)c1	0
CN1CCN(c2cc(C(=O)Nc3ccc(OCc4ccccc4F)cc3)ccn2)CC1	-76.1
COc1cc2ncnc(Nc3cccc(O)c3)c2cc1OC	0
COc1coc(CN2CCCC(CCc3ccccc3C)C2)cc1=O (stereo unspecified)	0
CCCc1c(-c2ccccc2)nc2[nH]c3ccccc3n2c1=O	0
COc1cc(-c2c(-c3ccccc3)ncn2CCCO)ccc1C	0
CCN1c2cc(C)ccc2-n2cccc2C12CCN(S(=O)(=O)c1ccc(C)c(C)c1)CC2	-112
Fc1cccc(CN(Cc2cncn2Cc2ccccc2)CC2CCCO2)c1 (stereo unspecified)	-93
COc1cc2sc(NC(=O)Cc3c(C)noc3C)nc2cc1Cl	-79
COc1cc(OC)cc(C(=O)NCCc2csc(-c3ccc(F)cc3)n2)c1	0
COc1ccc(-c2nc(Cn3ccn4nc(-c5ccc(OC)c(OC)c5)cc4c3=O)c(C)o2)cc1	0
S=C1NCN(CCCCc2ccccc2)CN1	0
NS(=O)(=O)c1ccc(Cn2cnnc2)cc1	0
SMILES	Tgondii IFNg
COc1ccc2oc(C)c(C(=O)NCCc3nc4ccccc4n3C)c2c1	0
COc1cc(/C=C/CN2CC(=O)N(C3CCCCC3)CC(OCc3ccncc3)C2)ccc1O (stereo unspecified)	0
Cc1ccc2c(CC(=O)NCCC3CN(C)CCO3)coc2c1 (stereo unspecified)	0
Cc1cc(C)c2c(=O)n(Cc3nc(-c4ccc(C(C)C)cc4)oc3C)c(=O)n(-c3ccccc3)c2n1	0
CCC(Sc1ncc(-c2ccccc2)nn1)C(=O)Nc1sc2c(c1C#N)CCCC2 (stereo unspecified)	0
CCc1[nH]c2ccc(CNc3ncc(F)c(N4CCOCC4)n3)cc2c1C	0
COC(C)(C)CC(C)NCc1cc(-c2ccco2)on1 (stereo unspecified)	0
O=C1COc2cc3c(cc2N1)NC(=O)CC3c1nccs1 (stereo unspecified)	0
C=C(NC(=O)C(=C)NC(=O)c1csc(C2=N[C@H]3c4csc(n4)[C@H]4NC(=O)c5csc(n5)[C@H]([C@@](C)(O)[C@@H](C)O)NC(=O)[C@H]5CSC(=N5)/C(=C/C)NC(=O)[C@H]([C@@H](C)O)NC(=O)c5csc(n5)[C@]3(CC2)NC(=O)[C@H](C)NC(=O)C(=C)NC(=O)[C@H](C)NC(=O)[C@H](C(C)CC)N[C@@H]2C=Cc3c([C@H](C)O)cc(nc3[C@H]2O)C(=O)O[C@@H]4C)n1)C(N)=O (stereo partly specified)	0
N#Cc1cccc(NC2COC3(CCN(c4ncccn4)C3)C2)n1 (stereo unspecified)	0
Cc1cccc(C(=O)N2CCC3(CC2)Nc2ccccc2-n2cccc23)c1	0
C[C@H]1CN([C@@H](C)CO)C(=O)c2ccccc2-c2ccccc2CO[C@H]1CN(C)C(=O)NC1CCCCC1	0
CCc1cc(=O)oc2cc3occ(-c4ccc(OC)c(F)c4)c3cc12	-78
O=C(O)C1CN(c2ncc(Cl)cc2F)CCN1 (stereo unspecified)	0
Cc1nn(C)cc1-c1ccnc(N2CCCN(c3ccc(F)cc3)CC2)n1	0
Cc1ccc(-c2nc(Cn3nnc(C(=O)NC4CCCC4)c3C)c(C)o2)cc1	-100.9
CCOC(=O)C1CCN(C(=O)c2cc3cc(S(=O)(=O)N(C)C)ccc3n2Cc2ccncc2)CC1	0
O=C(NCC1CCN(c2cc(-c3ccncc3)[nH]n2)CC1)c1cc2ccccc2[nH]1	-79
CCN(CC)c1ncnc2c1cnn2CC(=O)NCc1ccc(C(F)(F)F)cc1	0
Cc1ccccc1N1CC2(CCN(C(=O)Cc3ccc(F)cc3)C2)CC1=O (stereo unspecified)	0
Cc1cc(C)cc(S(=O)(=O)Nc2ccc3c(c2)CCC(=O)N3CC(C)C)c1	0
CCCCOC(=O)c1ccc(NC(=O)Nc2ccc(Cl)c(Cl)c2)cc1	0
Cc1ncsc1CCN(C)Cc1ccc(-n2ccnc2)cc1	0
Cc1ccc(-c2nnc(-c3nc(NCCCN4CCc5ccccc5C4)c4ccccc4n3)o2)cc1	-118
CN(Cc1ccncc1)Cc1cc(-c2ccccc2)no1	0
SMILES	Tgondii IFNg
Cc1oc(-c2ccc(C(=O)NCCc3ccco3)cc2)nc1CN1CCN(c2ccccc2)CC1	0
COc1ccc2c3c(n(C)c2c1)[C@@H](CO)N(C(=O)Nc1ccc(F)cc1)CC31CN(S(=O)(=O)c2cn(C)cn2)C1	0
CCCCNc1nc(-c2nnc(-c3ccc(C)cc3)o2)nc2ccccc12	0
CCC(CN1CCOCC1)NC(=O)Cc1coc2cc(C)cc(C)c12 (stereo unspecified)	-82
COC(C)c1cccc(-c2cnc(-n3cnnc3)c(C)c2)c1 (stereo unspecified)	0
Cc1nc(OCC(=O)Nc2ccc(C)c(C)c2)c2ccccc2n1	0
c1ccc2c(c1)CCC(N1CCN(Cc3cc4n(n3)CCNC4)CC1)C2 (stereo unspecified)	0
CC(=O)N1CCO[C@H]2CCN(C(=O)c3cc(C)[nH]n3)C[C@H]21	0
Cc1noc(C)c1NC(=O)Nc1ccc2c(c1)C(=O)N(C)[C@H]1CC[C@@H](CC(=O)N[C@@H]3CCN(Cc4ccccc4)C3)O[C@@H]1CO2	0
Cc1ccccc1-c1noc(CN(C)Cc2cc(C(C)(C)C)n[nH]2)n1	0
CCn1cc2c(n1)C(COC)CN(S(=O)(=O)c1ccccc1)C2 (stereo unspecified)	0
COc1ccc(CCN(C)C2CCCN(c3ccnc(N)n3)C2)cc1OC (stereo unspecified)	0
COc1ccc(C)cc1NC(=O)COc1nc(C)nc2ccccc12	0
Cc1ccoc1C(=O)N1Cc2nccn2CC(Cn2cncn2)C1 (stereo unspecified)	0
CCCNC(=O)C1CC2(CO1)c1ccccc1CN2Cc1cccc(OC)c1 (stereo unspecified)	0
O=C(c1ccco1)c1coc2ccc(O)cc12	0
O=C(c1cnccn1)N1CC(=O)N2[C@H](C1)[C@@H](c1ccc(-c3cccc(F)c3)cc1)[C@@H]2CO	0
CNC(=O)c1cc(-c2ccn[nH]2)ccc1Cl	0
COc1ccc(C(=O)O/N=C2\CCSc3ccc(F)cc32)cc1	0
CC12C(=O)OC(=O)C1(C)C1CCC2O1 (stereo unspecified)	-86
CCOC(=O)c1ccc(NC(=O)NCC(c2cccnc2)c2c[nH]c3ccccc23)cc1 (stereo unspecified)	0
COc1ccc(-c2nc3c(s2)CN(S(=O)(=O)c2ccc(C)cc2)CC3)cc1OC	-87.1
CCCCOC(=O)c1ccc(-c2cc(C(F)(F)F)nn2C)s1	0
